Each structure is given as a SMILES string. Hit rate of the full screen: of about 53,000 compounds, about 900 (1.7%) showed an effect of 50% or more. This excerpt belongs to a sample that is enriched for strong results.

The values that follow come from ChEMBL document CHEMBL3988442, “University of Dundee, Small-Polar-MMV Screening Library” (2021).

The test relates to Mycobacterium tuberculosis. The test is described as follows: Cornell - Phenotypic assay to identify agents that inhibit growth of Mycobacterium tuberculosis. Type of test: functional. On the set-up: scale not given: direction of the effect not stated beside the values. The note with it: 10 mM as filed; unlikely as a test dose.
On to `CCc1cc(N(C)Cc2cc[nH]n2)n2nc(C)c(C)c2n1`, for which the “Percent Effect” value is given as 4.829%. With `CCn1nc(C)c(CNC(=O)c2nnc3ccc(Cl)cc3n2)c1C`, the “Percent Effect” value turned out to be 64.24%. As for `Cc1noc(C)c1S(=O)(=O)NCC(O)c1ccc2c(c1)CCO2` (centres undefined), the figure is -26.48%; as for `CN(C)c1nccc(N2CCO[C@H]3CN(Cc4ccsc4)C[C@H]32)n1.O=C(O)C(F)(F)F`, 57.1%. In the case of `Cn1cc(N2CCCC(SCc3nc(C4CC4)no3)C2=O)cn1` (centres undefined), the “Percent Effect” value was -5.692%. `CC(C)NC(=O)[C@@]12CCO[C@@H]1CCN(Cc1ccc3c(c1)OCO3)C2.O=C(O)C(F)(F)F`: the “Percent Effect” value was determined as -5.39%. `COc1cccc(CCC2CCCN(C(=O)c3ccc(OC)o3)C2)c1` (centres undefined): the “Percent Effect” value is listed as 67.76%. As for `CCS(=O)(=O)Nc1cnn(Cc2cccc(C)c2)c1`, the figure is 56.26%. As for `O=C(O)C(F)(F)F.c1cnc(N2CCO[C@H]3[C@H](OCC4CCOCC4)CC[C@@H]32)nc1`, the figure is -2.783%; as for `COc1cc(NCc2ncc[nH]2)ccc1Br`, -5.052%; as for `CCc1nc(C(=O)N(CC)CC(=O)N(C)C)nn1-c1ccccc1Cl`, 10.69%. As for `COc1nccnc1-c1cccc(-c2ccn(CC3COCCO3)n2)c1` (centres undefined), the figure is 14.38%. `CC(C)(C)Oc1ccc(NCC(=O)NCc2ccco2)cc1`: the “Percent Effect” value turned out to be 108%. Regarding `COc1ccc(CN2CC[C@@H]3[C@H]2CCC(=O)N3c2cnn(C)c2)cc1.O=C(O)C(F)(F)F`, the “Percent Effect” value was -0.7852%. With `Cc1ccc2cc(C(=O)N3CCCN(C)CC3)ccc2n1`, the “Percent Effect” value is reported as -5.453%. Take `O=C(NCC1CC1)c1nnc2ccc(Cl)cc2n1`: the “Percent Effect” value is reported as 99.3%.

In the case of `CN(c1ncccc1CNC(=O)c1cscn1)C1CCCCC1`, the “Percent Effect” value was found to be 20.11%. `CCCNC(=O)C(C)n1nc(-c2ccc(C)o2)cc(N)c1=O` (centres undefined): the “Percent Effect” value turned out to be 66.1%. For the molecule `CCc1ccc(CN2CCN(c3ccc(Cl)nn3)CC2)nc1`, the “Percent Effect” value was 44.3%. `Cc1nnc(C(C)N2CCc3[nH]c4ccc(Cl)cc4c3C2)o1` (centres undefined): the “Percent Effect” value is 34.8%. In the case of `CC1CCN(C(=O)C2CC(=O)N(c3cnn(C(C)C)c3)C2)CC1` (centres undefined), the “Percent Effect” value is on record as -3.187%. Regarding `CC(C)CCN1C(=O)C2(NC(=O)c3ccccc3O2)c2ccccc21` (centres undefined), the “Percent Effect” value is recorded as 40.69%.

Take `COc1cccc(-c2cc(C(=O)N3N=C(C)CC3(O)C(F)F)[nH]n2)c1` (centres undefined): the “Percent Effect” value was 21.19%. With `CNc1nc2c(s1)C(c1cccc(Cl)c1Cl)CC(=O)N2` (centres undefined), the “Percent Effect” value was found to be 35.33%. With `Cc1noc(-c2ccc(-n3ncc(C(=O)O)c3C)nc2)n1`, the “Percent Effect” value worked out at 11.73%. `CC(C)CN1C(=O)C2(CCN(Cc3nccs3)C2)c2ccccc21.O=C(O)C(F)(F)F` (centres undefined): the “Percent Effect” value came out at 25.63%. Turning to `Br.Cc1ccccc1OC1CCN(CC(=O)Nc2ccn(C)n2)CC1`, the “Percent Effect” value was found to be 51.43%.

For the molecule `COCc1nc2cc(NCc3ccncc3)ccc2o1`, the “Percent Effect” value is 39.69%. As to `CCNC(=O)[C@@H]1C[C@@H](NC(=O)Cc2ccncc2)CN1Cc1ccsc1`, the “Percent Effect” value is listed as 31.97%.

On to `Nc1ncc(-c2ccc(Cl)cc2)c(C2CCCNC2)n1` (centres undefined), for which the “Percent Effect” value is -8.441%. On to `CN1CC(=O)N(c2cccc(F)c2)CC12CCNC2` (centres undefined), for which the “Percent Effect” value is -13.58%.

As to `CC(C)(C)c1ncc(C(=O)NCCNC(=O)c2cccs2)s1`, the “Percent Effect” value came out at -14.14%. As to `O=C(N1CCOCC1)N1CCc2ncc(CN3CCCCC3)n2CC1.O=C(O)C(F)(F)F`, the “Percent Effect” value turned out to be 15.78%. For `CCCc1cncnc1N1CCC2(CCC(=O)N(CCOC)C2)CC1`, the “Percent Effect” value was determined as -26.49%. As for `COC(=O)c1cccc(CN(C)C(C)c2ccccn2)c1` (centres undefined), the figure is 21.51%.

Regarding `CC(=O)N1CCC[C@@H](NCc2cccc(F)c2)[C@@H]1c1ccc(C)s1.Cl`, the “Percent Effect” value was -22.92%. For the molecule `Cc1nccc(C2CN(Cc3ccc(-c4ccccc4C(=O)O)o3)C2)n1`, the “Percent Effect” value is 19.38%. `COCCNC(=O)c1ccoc1CN1c2ccccc2CC1C` (centres undefined): the “Percent Effect” value is 34.19%. As for `NC(=O)c1cn[nH]c1C1CCCN1C(=O)COc1ccccc1` (centres undefined), the figure is 6.51%. As to `Cn1nc(COc2cccnc2)c2c1CCN(CC1CC1)C2.O=C(O)C(F)(F)F.O=C(O)C(F)(F)F`, the “Percent Effect” value is given as -1.302%. For `CNc1ccc(C2CN(c3cc(C)nc(N)n3)CCO2)nc1` (centres undefined), the “Percent Effect” value is given as 24.16%. As for `CCn1cc(S(=O)(=O)NC(CO)Cc2c[nH]c3ccccc23)cn1` (centres undefined), the figure is -1.971%; as for `Cc1ccccc1CN(C)CC(O)COCc1ccccc1Cl` (centres undefined), -1.891%; as for `CC(CS(C)(=O)=O)N(C)C(=O)NCCCc1ccc(Cl)cc1` (centres undefined), 12.33%. As for `CCc1ccccc1OC1CN(C(=O)c2ccnc(OC)c2)C1`, the “Percent Effect” value is 66.55%. Consider `CCCn1cc(NC(=O)Nc2ccc(F)c(C(=O)NC)c2)cn1`, for which the “Percent Effect” value came to 69.43%. For `CC1(c2ccccc2)CCCN(Cc2cncn2C2CC2)C1` (centres undefined), the “Percent Effect” value came out at -6.001%. For the molecule `Cc1nn(CC(C)C)c(N(C)C)c1CNCc1ccnn1C`, the “Percent Effect” value is given as -14.58%. As for `Cc1cc2c(=O)n3c(nc2s1)CCN(Cc1cnn(C)c1C)CC3.Cl`, the figure is -41.11%; as for `COc1ccccc1-c1nnc2n1NC(N)=C(C#N)S2`, 6.444%. As for `Cc1ncc(C(=O)NCCNc2ncccn2)s1`, the figure is -0.6021%; as for `COc1ccc(CNCCn2c(C)nc3ccccc32)cc1O`, -17.9%. As for `CCc1ccc(-n2c(=O)[nH]c3nc(N4CCSCC4)ncc3c2=O)cc1`, the figure is -3.279%; as for `Cc1ncc2c(n1)CCCC2NC(=O)c1ccc(Cn2cccn2)cc1` (centres undefined), -3.537%; as for `CO[C@H]1CCN(c2nnc(C)s2)C[C@@H]1Cc1ccccc1.O=C(O)C(F)(F)F`, 35.25%. `CCC(C)NC(=O)NCc1cc2n(n1)CCCN(C1CCCCC1)C2` (centres undefined): the “Percent Effect” value is listed as -10.73%.

Turning to `Cc1ccccc1CC1(CO)CCCN(c2ncncc2C(C)C)C1` (centres undefined), the “Percent Effect” value is listed as 81.01%. Consider `CCCc1ccc(C(C)Nc2ncnc3c2CCNC3)cc1` (centres undefined), for which the “Percent Effect” value is given as 32.1%. For `CSC(C)CCN(Cc1ccccn1)Cc1sccc1C` (centres undefined), the “Percent Effect” value stood at 52.37%. As for `Cc1cc(CN2CCN(S(=O)(=O)c3c(C)c(Cl)cc(C)c3Cl)CC2)on1`, the “Percent Effect” value is recorded as 15.46%.

Turning to `CCOCc1cnc2n1CCN(C(=O)c1ccccc1)C2C` (centres undefined), the “Percent Effect” value is -22.66%. `CS(=O)(=O)N1CCN(C(=O)c2cc(-c3ccco3)cs2)CC1`: the “Percent Effect” value amounted to 10.89%.

As to `COc1ccc(-n2cc(CCO)cn2)cc1C`, the “Percent Effect” value is 105.1%. With `CC(C)Oc1ccccc1C1CC(=O)Nc2nc(N3CCOCC3)sc21` (centres undefined), the “Percent Effect” value is 106.3%. As for `c1cnn(CCNCc2csc(-c3ccsc3)n2)c1`, the figure is -2.857%; as for `Cc1nc(CN2CCCC23CCN(c2nc4ccccc4s2)CC3)co1`, 53.88%; as for `CN(C(=O)Cn1nc(-c2ccccc2F)ccc1=O)C1CCS(=O)(=O)C1` (centres undefined), 18.26%. As for `COc1cccc2c1OCC(Cc1ccc(N)nc1C)C2` (centres undefined), the figure is 28.19%. For `Cc1nnc(SCC(=O)c2cc3c(cc2Cl)NC(=O)C3)o1`, the “Percent Effect” value is reported as 14.6%.
